Among all 86,000 compounds or so, about 1,100 (1.3%) were called active. The list comes from a sample in which actives are over-represented; it also holds similar structures and randomly drawn compounds. A number with no mark means an inactive call.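 The calls were made as follows: active = compounds whose percent inhibition of the receptor-coactivator binding signal exceeds about 50% in the single-dose screen (limit read from the data); inactive = the rest.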

We go through 24 compounds from PubChem BioAssay AID633 (Emory University Molecular Libraries Screening Center, 2007).

Chain of Estrogen receptor beta (Homo sapiens) (Q92731 whole entry, looked up, the tested form may be a part): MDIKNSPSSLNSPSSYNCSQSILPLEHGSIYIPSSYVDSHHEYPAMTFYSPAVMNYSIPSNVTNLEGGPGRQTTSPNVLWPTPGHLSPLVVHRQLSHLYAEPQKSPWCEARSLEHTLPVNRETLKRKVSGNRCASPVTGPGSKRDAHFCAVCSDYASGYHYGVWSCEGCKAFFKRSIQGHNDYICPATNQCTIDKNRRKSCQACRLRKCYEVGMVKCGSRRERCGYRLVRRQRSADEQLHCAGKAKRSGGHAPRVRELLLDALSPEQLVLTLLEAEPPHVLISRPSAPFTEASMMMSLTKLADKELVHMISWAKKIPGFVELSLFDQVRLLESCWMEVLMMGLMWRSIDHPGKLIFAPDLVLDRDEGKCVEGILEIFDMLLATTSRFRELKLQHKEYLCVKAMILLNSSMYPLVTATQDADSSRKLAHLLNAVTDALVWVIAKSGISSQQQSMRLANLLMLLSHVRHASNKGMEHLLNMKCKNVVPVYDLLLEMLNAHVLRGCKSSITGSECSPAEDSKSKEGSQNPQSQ

This test addresses Estrogen receptor beta (Homo sapiens) (UniProt Q92731). As to the kind of experiment: blockers of coactivator peptide binding to ERβ – biochemical, TR-FRET, ERβ LBD, SRC-1 peptide, primary screen (AID 633).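 Also: 0% = receptor plus peptide wells without compound and 100% = peptide-only wells.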 The settings on record: TR-FRET ER-beta LBD / SRC1-Cy5 peptide binding; at 25.6 µM; stronger effect = higher value; receptor agonist-loaded with 1 µM estradiol. On the technique in general: TR-FRET usually uses a lanthanide donor and a delayed reading to cut background.
With `Cc1ccc(Cc2cncc(O)c2)cc1S(=O)(=O)O`, the inhibition was 54.6% (active).
As for `COC(=O)c1ccc(NC(=O)CSc2nnc(-c3ccncc3)n2C)cc1`, the inhibition was -13.7%.
Turning to `C=CCn1c(SCCOc2ccc(OC)cc2)nnc1C(NC(=O)c1ccc(OC)cc1)C(C)C` (centres undefined), the inhibition is 6.7%.
The value for `COC(=O)c1ccc(CSc2ccc3nnc(-c4ccccc4)n3n2)o1` was -3.95%; that for `Oc1c(C(c2ccccn2)N2CCOCC2)ccc2cccnc12` (centres undefined) was 78.2% [fluorescence artefact?] (active).
On to `COc1ccc(NC(=O)CSc2nc(NS(=O)(=O)c3ccc(C)cc3)cc(=O)[nH]2)cc1`, for which the inhibition was -6.84%.
For the compound `CC(=O)Nc1ccc(S(=O)(=O)N2CCN(C(=O)c3ccccc3F)CC2)cc1`, the inhibition was -9.27%.
Take `COC(=O)c1[nH]c2cccc(C)c2c1NC(=O)CN1CCCc2ccccc21`: the inhibition is 34.3%.
Then `COc1cccc(-n2c(Cc3cc(=O)[nH]c(=O)[nH]3)nnc2SCC(=O)Nc2ccccc2)c1`, with -4.83%; and `Cc1noc(/C=C/c2ccco2)c1S(=O)(=O)N1CCC(C(=O)N2CCc3ccccc32)CC1`, with -6.43%.
Regarding `Cc1c(Br)cc(C(=O)N2CCCCCC2)c(C)c1C`, the inhibition is -18.4%.
Regarding `Cc1cccc(-n2c(N)cc(=O)nc2SC(C)C(=O)NC2CCCCC2)c1` (centres undefined), the inhibition is -5.73%.
The value for `COC(=O)c1[nH]c2ccccc2c1NC(=O)CN1CCCc2ccccc21` was 58.4% [fluorescence artefact?] (active); that for `COc1ccc(NC(=O)CCN2CCCC2)c(OC)c1` was -0.42%; that for `CCOc1ccc(S(=O)(=O)Nc2ccc(S(=O)(=O)Nc3cc(OC)ccc3OC)cc2)cc1` was -5.81%.
As for `CC1CCCC(NC(=O)CN2CCN(Cc3ccc(Cl)cc3)C2=O)C1C` (centres undefined), the inhibition was -3.92%.
In the case of `O=C1CCCc2nn(-c3ccccc3)nc21`, the inhibition was -7.98%.
The value for `CCOCN(C(=O)Cn1c(C(C)O)nc2ccccc21)c1c(C)cccc1CC` (centres undefined) was -15.2%; that for `Cc1coc2c(O)cc3c(c12)OC1(N2CCCCC2)C(=O)NCCCC31` (centres undefined) was 60.9% [fluorescence artefact?] (active); that for `Cc1ccc(/C=N/NC(=O)Cn2nc(C)c(Br)c2C)o1` was -11.6%.
Regarding `Cc1cccc(-n2c(Cc3cc(=O)[nH]c(=O)[nH]3)nnc2SC(C)C)c1`, the inhibition is 51.8% [fluorescence artefact?] (active).
The value for `O=C(Nc1nnc(SCc2c(Cl)cccc2Cl)s1)C1CCCO1` (centres undefined) was -1.99%; that for `Cc1ccc(S(=O)(=O)NCc2cn3ccsc3n2)c(C)c1` was 0.6%; that for `CCCCNC(=O)C1(c2ccc(OC)cc2)CCOCC1` was 39.7%.

What is called inhibition is the change of the read-out against control, counted positive when it falls.
